This note sets out measurements from PubChem BioAssay (Tox21).

Assay [1] can be described thus: qHTS assay to test for compound auto fluorescence at 535 nm (green) in HEK293 cells (AID 720680). (In qHTS, concentration-response curves come from the screen itself.)
A short description of assay [2]: qHTS assay to test for compound auto fluorescence at 460 nm (blue) in HEK293 cell free culture (AID 720681). Summed up: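 Blue fluorescence (Ex 405/Em 460 nm, triamterene-equivalent) was read immediately after pin transfer of compound or DMSO into medium (DMEM, 10% FBS) without cells.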
Assay [3] in a line: qHTS assay to test for compound auto fluorescence at 535 nm (green) in HEK293 cell free culture (AID 720682). The procedure, abridged:
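Using fluorescein as calibrant, autofluorescence was quantified at 485/535 nm in cell-free DMEM containing 10% FBS after pintool addition of compound or vehicle.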

Assay [4] can be described thus: qHTS assay to test for compound auto fluorescence at 590 nm (red) in HEK293 cell free culture (AID 720683). The procedure, abridged:
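Red-channel autofluorescence of compounds in culture medium (DMEM, 10% FBS), no cells, measured at 540/590 nm. Rose Bengal sodium is the reference fluorophore for equivalence.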

Assay [5] is described as follows: qHTS assay to test for compound auto fluorescence at 590 nm (red) in HepG2 cell free culture (AID 720684). The procedure, abridged:
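Cell-free; medium MEM + 10% FBS; compound or DMSO added by pintool; read Ex 540/Em 590 nm; Rose Bengal sodium as red reference fluorophore.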

Assay [6] is described as follows: qHTS assay to test for compound auto fluorescence at 460 nm (blue) in HepG2 cell free culture (AID 720685). The procedure, abridged:
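Cell-free plates of MEM plus 10% FBS received 23 nL compound or DMSO vehicle; blue-channel (405/460 nm) intensity scored against triamterene as reference fluorophore.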

Assay [7] is described as follows: qHTS assay to test for compound auto fluorescence at 535 nm (green) in HepG2 cell free culture (AID 720686).
Assay [8] in a line: qHTS assay to test for compound auto fluorescence at 460 nm (blue) in HepG2 cells (AID 720687). Summed up:
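Blue-channel autofluorescence (Ex/Em 405/460 nm, triamterene-equivalent) was measured after 1 hr compound exposure at 37 C, 5% CO2. Cells were HepG2, plated overnight at 37 C in MEM plus 10% FBS.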

Assay [9] addresses Glucocorticoid receptor (Homo sapiens) (UniProt P04150). Kind of assay: qHTS assay to identify small molecule agonists of the glucocorticoid receptor (GR) signaling pathway (AID 720691; active means well fitted activation curve with a large enough effect in the signal ratio in the repeat runs, not every such curve was filed as active; the % refers to the signal ratio). Summed up:
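Compounds in DMSO, alongside positive controls, were added to GR-bla HeLa reporter cells and incubated 18 h at 37 C; GRE-driven beta-lactamase was detected by fluorescence after 2 h with FRET substrate at room temperature.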

The target is the same in assay [10]. Kind of assay: qHTS assay to identify small molecule antagonists of the glucocorticoid receptor (GR) signaling pathway (AID 720692; active means well fitted inhibition curve with a large enough effect in the signal ratio in the repeat runs, not every such curve was filed as active; the % refers to the signal ratio; further: potency means the concentration at half of the fitted maximal effect). The procedure, abridged: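 In a 1536-well cell format, compounds were added 4 h after seeding GR-bla HeLa cells, together with dexamethasone at 5 nM final; reporter activity was measured by FRET-substrate fluorescence following 18 h at 37 C.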

Assay [11] is described as follows: qHTS assay to identify small molecule antagonists of the glucocorticoid receptor (GR) signaling pathway - cell viability counter screen (AID 720693). Further: nearly all actives have a fitted effect of over 55% in size.
Assay [12] in a line: qHTS assay for identifying genotoxic compounds that show differential cytotoxicity against isogenic chicken DT40 cell lines with known DNA damage response pathways - wild type cell line (AID 743012). Further: nearly all actives have a fitted effect of over 60% in size. Further: potency means the concentration at half of the fitted maximal effect. Summed up:
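Viability of DNA repair-proficient chicken DT40 cells was assessed by CellTiter-Glo luminescence following 40 h compound exposure at 37 C/5% CO2.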

Assay [13] is described as follows: qHTS assay for identifying genotoxic compounds that show differential cytotoxicity against isogenic chicken DT40 cell lines with known DNA damage response pathways - Rev3 mutant cell line (AID 743014). Further: nearly all actives have a fitted effect of over 55% in size. Further: potency means the concentration at half of the fitted maximal effect.
Assay [14] can be described thus: qHTS assay for identifying genotoxic compounds that show differential cytotoxicity against isogenic chicken DT40 cell lines with known DNA damage response pathways - Rad54/Ku70 mutant cell line (AID 743015). Further: nearly all actives have a fitted effect of over 60% in size. Further: potency means the concentration at half of the fitted maximal effect.
A short description of assay [15]: qHTS assay to identify small molecule antagonists of the androgen receptor (AR) signaling pathway - cell viability counter screen (AID 743033; further: nearly all actives have a fitted effect of over 45% in size; further: potency means the concentration at half of the fitted maximal effect).
A short description of assay [16]: qHTS assay to identify small molecule antagonists of the androgen receptor (AR) signaling pathway using the MDA cell line - cell viability counter screen (AID 743041; further: nearly all actives have a fitted effect of over 45% in size; further: potency means the concentration at half of the fitted maximal effect). The procedure, abridged: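 Viability read by CellTiter-Fluor fluorescence in the same wells as the antagonist screen, added after 15.5 h of a 16 h, 37C exposure. Human breast carcinoma MDA-kb2 AR-luc cells, compounds co-dosed with agonist R1881.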

Assay [17] deals with Androgen receptor (Homo sapiens) (UniProt P10275). Kind of assay: qHTS assay to identify small molecule antagonists of the androgen receptor (AR) signaling pathway (AID 743035; active means well fitted inhibition curve with a large enough effect in the signal ratio in the repeat runs, not every such curve was filed as active; the % refers to the signal ratio). Summed up:
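Reporter HEK293 cells were exposed to compounds and R1881 overnight (16 h, 37C); beta-lactamase activity was then quantified by FRET fluorescence.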

For assay [18] the target is unchanged. Briefly: qHTS assay to identify small molecule agonists of the androgen receptor (AR) signaling pathway (AID 743036; active means well fitted activation curve with a large enough effect in the signal ratio in the repeat runs, with a control signal flat, not every such curve was filed as active; the % refers to the signal ratio). Summed up: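 In this Tox21 qHTS, 2,000 HEK293 AR-bla cells per well were incubated with compounds for 16 h at 37C and 5% CO2. Fluorescence intensity was recorded 2 h after adding LiveBLAzer B/G FRET substrate at room temperature.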
For assay [19] the target is unchanged. Briefly: qHTS assay to identify small molecule agonists of the androgen receptor (AR) signaling pathway using the MDA cell line (AID 743040; further: nearly all actives have a fitted effect of over 20% in size). Summed up:
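Luciferase agonist assay: 16 h compound exposure at 37C without CO2 in MDA-kb2 AR-luc cells, whose MMTV promoter responds to both AR and GR. Luminescence measured after 30 min room-temperature incubation with ONE-Glo.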

Assay [20] shares this target. Kind of assay: qHTS assay to identify small molecule antagonists of the androgen receptor (AR) signaling pathway using the MDA cell line (AID 743042; further: nearly all actives have a fitted effect of over 55% in size). The procedure, abridged:
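Antagonist mode: compounds plus R1881 agonist added to MDA-kb2 AR-luc cells, incubated 16 h at 37C. Luciferase reporter luminescence quantified, with multiplexed CellTiter-Fluor readout for cell viability.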

Each structure is given as a SMILES string. Results filed as inconclusive are left out. Activity calls are given as the source filed them. Unless noted, the call rests on the fitted dose curve; in most records, active means well fitted curve in the direction sought with a large enough effect in the repeat runs; inconclusive means weak or mixed curves; inactive means no such curve, though single readings can be large; an effect the other way counts as inactive or inconclusive.

Sequence of Glucocorticoid receptor (Homo sapiens) (P04150 whole entry, looked up): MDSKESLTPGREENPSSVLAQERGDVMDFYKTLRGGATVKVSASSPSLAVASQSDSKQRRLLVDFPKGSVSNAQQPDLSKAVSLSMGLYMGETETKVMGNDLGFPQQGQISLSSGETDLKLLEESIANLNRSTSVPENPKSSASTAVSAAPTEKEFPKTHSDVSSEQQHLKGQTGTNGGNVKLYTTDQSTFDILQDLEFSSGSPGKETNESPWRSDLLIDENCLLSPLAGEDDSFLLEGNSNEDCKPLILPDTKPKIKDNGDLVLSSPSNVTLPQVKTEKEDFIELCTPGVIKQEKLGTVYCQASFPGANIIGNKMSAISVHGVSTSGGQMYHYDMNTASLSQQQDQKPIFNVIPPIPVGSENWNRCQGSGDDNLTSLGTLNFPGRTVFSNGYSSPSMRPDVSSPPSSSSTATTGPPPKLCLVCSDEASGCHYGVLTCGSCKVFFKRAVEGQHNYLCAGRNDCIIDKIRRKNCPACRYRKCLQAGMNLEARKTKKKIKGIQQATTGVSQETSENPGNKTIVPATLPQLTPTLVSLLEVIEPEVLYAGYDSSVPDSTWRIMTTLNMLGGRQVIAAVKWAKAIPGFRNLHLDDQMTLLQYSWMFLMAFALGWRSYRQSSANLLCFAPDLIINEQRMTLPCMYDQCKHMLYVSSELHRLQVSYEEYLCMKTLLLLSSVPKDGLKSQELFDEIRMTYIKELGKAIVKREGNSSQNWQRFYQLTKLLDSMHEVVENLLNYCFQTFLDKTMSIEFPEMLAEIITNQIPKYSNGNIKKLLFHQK
Sequence of Androgen receptor (Homo sapiens) (P10275 whole entry, looked up): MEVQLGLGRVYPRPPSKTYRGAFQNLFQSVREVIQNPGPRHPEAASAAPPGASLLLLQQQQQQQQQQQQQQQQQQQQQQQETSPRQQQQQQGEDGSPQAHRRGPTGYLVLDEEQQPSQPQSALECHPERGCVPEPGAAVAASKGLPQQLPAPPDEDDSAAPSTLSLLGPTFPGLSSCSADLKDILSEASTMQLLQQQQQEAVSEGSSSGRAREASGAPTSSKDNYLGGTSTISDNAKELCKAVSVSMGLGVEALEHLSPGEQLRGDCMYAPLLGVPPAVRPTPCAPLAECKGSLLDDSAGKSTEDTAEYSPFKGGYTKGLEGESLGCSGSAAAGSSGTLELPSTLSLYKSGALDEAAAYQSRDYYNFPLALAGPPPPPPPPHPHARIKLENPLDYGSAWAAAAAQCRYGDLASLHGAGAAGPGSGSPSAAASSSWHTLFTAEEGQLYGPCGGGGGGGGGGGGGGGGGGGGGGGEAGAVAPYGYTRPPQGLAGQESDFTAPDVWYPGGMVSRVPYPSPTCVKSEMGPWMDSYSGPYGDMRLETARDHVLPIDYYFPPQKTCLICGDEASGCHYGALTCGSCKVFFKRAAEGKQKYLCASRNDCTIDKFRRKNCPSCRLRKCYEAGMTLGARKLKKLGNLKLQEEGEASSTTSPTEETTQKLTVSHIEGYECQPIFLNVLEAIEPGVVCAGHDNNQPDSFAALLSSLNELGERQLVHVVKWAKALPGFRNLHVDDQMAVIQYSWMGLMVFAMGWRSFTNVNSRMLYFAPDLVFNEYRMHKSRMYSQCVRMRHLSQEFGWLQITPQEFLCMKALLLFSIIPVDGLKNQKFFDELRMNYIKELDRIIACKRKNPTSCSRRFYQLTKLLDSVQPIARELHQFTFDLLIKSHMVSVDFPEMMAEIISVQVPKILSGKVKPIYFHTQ

On to `N#CCCN(CCO)CCO`, for which the molecule was classed as inactive in [1], in assay [3], in assay [4], in assay [5] and in assay [7]. For the same molecule, the Potency entry in assay [2], in assay [6], in assay [8], in assay [9], in assay [10] and in assay [11] was “inactive” in each case. Besides, the Potency result in [12], in assay [13], in [14], in [15] and in assay [16] was “inactive” in each case.
As to `Cc1ccc(CO)cc1`, the molecule was called inactive in assay [1], in assay [3], in [4], in [5] and in assay [7]. The Potency result in assay [2], in assay [6], in assay [8], in assay [9], in [10] and in assay [11] was “inactive” in each case. Besides, the Potency entry in [12], in assay [13], in assay [14], in assay [15] and in assay [16] was “inactive” in each case.
For `O[C@@H]1CO[C@H]2[C@@H]1OC[C@@H]2O`, the molecule was called inactive in assay [1], in assay [3], in assay [4], in [5] and in assay [7]. The Potency result in assay [2], in assay [6], in assay [8], in assay [9], in [10] and in assay [11] was “inactive” each time. Further, the Potency result in assay [12], in assay [13], in assay [14], in assay [15] and in assay [16] was “inactive” in each case.
For `CC(CO)CO`, the outcome in assay [1], in assay [3], in [4], in [5] and in [7] was inactive. The Potency entry in [2], in assay [6], in [8], in [9], in assay [10] and in assay [11] was “inactive” in each case. Moreover, the Potency entry in [12], in [13], in assay [14], in assay [15] and in [16] was “inactive” in each case.
`NNC(=O)CP(=O)(c1ccccc1)c1ccccc1`: the molecule was classed as inactive in assay [1], in [3], in assay [4], in [5] and in [7]. For the same molecule, the Potency entry in assay [2], in [6], in [8], in assay [9], in assay [10] and in [11] was “inactive” in each case. Besides, the Potency entry in [12], in assay [13], in assay [14] and in assay [15] was “inactive” in each case.
As for `c1ccc(C[n+]2cccc3ccccc32)cc1`, the molecule was called inactive in assay [1], in assay [3], in assay [4], in assay [5] and in assay [7]. The Potency entry in assay [2], in assay [6], in assay [8], in assay [9], in assay [10] and in [11] was “inactive” in each case. Also, the Potency is 54.5 µM (active) in [12], 27.3 µM (active) in assay [13], 27.3 µM (active) in assay [14] and 61.1 µM (active) in [16].
For `c1csc(SSc2cccs2)c1`, the outcome in assay [1], in assay [3], in assay [4], in [5] and in assay [7] was inactive. The Potency result in [2], in assay [6], in assay [8], in [9], in assay [10] and in assay [11] was “inactive” each time. Besides, in assay [16], the Potency result is “inactive”. Besides, the Potency in [12] was 12.2 µM (active); in [13], 6.86 µM (active); in [14], 10.9 µM (active); in assay [15], 38.9 µM (active).
Regarding `CC/C=C1/OC(=O)c2ccccc21`, the outcome in assay [1], in assay [3], in assay [4], in assay [5], in assay [7] and in assay [18] was inactive. In assay [19], the outcome was inactive. For the same molecule, the Potency result in assay [2], in [6], in assay [8], in [9], in assay [10] and in assay [11] was “inactive” each time. The Potency entry in [12], in assay [14], in [15], in assay [17], in assay [16] and in assay [20] was “inactive” each time.
As to `COC(=O)CCS`, the outcome in [1], in assay [3], in assay [4], in assay [5] and in [7] was inactive. The Potency entry in assay [2], in assay [6], in [8], in assay [9], in assay [10] and in assay [11] was “inactive” throughout. The Potency entry in assay [12], in [13], in assay [14], in assay [15] and in assay [16] was “inactive” in each case.
As to `CN1CCCN=C1COC(=O)C(O)(c1ccccc1)C1CCCCC1` (stereo not drawn), the result in assay [1], in assay [3], in [4], in assay [5] and in assay [7] was inactive. The Potency result in assay [2], in assay [6], in assay [8], in assay [9], in assay [10] and in assay [11] was “inactive” throughout. Moreover, the Potency result in [16] was “inactive”.
In the case of `CCCCC(CC)COP(=O)(O)O` (stereo not drawn), the molecule was called inactive in assay [1], in assay [3], in assay [4], in [5] and in assay [7]. Besides, the Potency result in [2], in [6], in [8], in assay [9], in assay [11] and in assay [13] was “inactive” throughout. Further, the Potency entry in assay [14], in assay [15] and in assay [16] was “inactive” throughout. Further, the Potency in [10] is 49.8 µM (active).
Consider `CC(CN(C)C)C(C)(O)Cc1ccc(Cl)cc1` (stereo not drawn), for which the call in [1], in [3], in [4], in [5], in assay [7] and in assay [18] was inactive. For the same molecule, the molecule was classed as inactive in [19]. Moreover, the Potency result in assay [2], in assay [6], in [8], in assay [9], in [10] and in [11] was “inactive” in each case. In addition, the Potency result in assay [12], in assay [15], in assay [17], in [16] and in [20] was “inactive” throughout.
On to `CCC(OCCCOC)OC(C)=O` (stereo not drawn), for which the molecule was classed as inactive in [1], in [3], in assay [4], in [5] and in assay [7]. The Potency result in [2], in [6], in assay [8], in [9], in assay [10] and in assay [11] was “inactive” in each case. Moreover, the Potency entry in [12], in [13], in assay [14], in assay [15] and in [16] was “inactive” each time.
`Cc1cc2c(OCC(CNC(C)(C)C)OC(=O)c3ccccc3)cccc2[nH]1` (stereo not drawn): the outcome in assay [1], in assay [3], in [4], in assay [5] and in assay [7] was inactive. The Potency entry in assay [2], in assay [6], in [8], in assay [9], in assay [10] and in assay [11] was “inactive” each time. Besides, the Potency entry in assay [15] and in [16] was “inactive” each time.
Turning to `FC(F)(F)c1ccccc1Cl`, the call in assay [1], in assay [3], in assay [4], in [5] and in assay [7] was inactive. The Potency entry in [2], in assay [6], in assay [8], in [9], in assay [10] and in assay [11] was “inactive” each time. In addition, the Potency entry in assay [12], in [13], in assay [14], in [15] and in assay [16] was “inactive” each time.
As to `O=C(OC(=O)c1ccccc1)c1ccccc1`, the result in [1], in [3], in assay [4], in assay [5], in [7] and in [19] was inactive. Further, the Potency entry in [2], in assay [6], in assay [8], in [9], in assay [10] and in [11] was “inactive” each time. The Potency entry in [12], in assay [13], in assay [14], in assay [15], in assay [17] and in assay [20] was “inactive” throughout.
